Records with an inconclusive call do not appear. Active and inactive are the calls of the source. How the source made its calls, unless noted: active means hit-call score of the fitted dose curve at least 0.9, where 1 is the maximum; inconclusive means response in the unintended direction; inactive means score below 0.9.
Columns and labels:
[1] = biological target: Steroid hormone receptor ERR1 (Homo sapiens) (UniProt P11474); test: ATG_ERRa_TRANS: Attagene TRANS-FACTORIAL HepG2 Assay for human Estrogen-Related Receptor alpha (ERRa) (AID 2282971); settings: HepG2 Attagene TRANS reporter, ERRa transactivation
Outline: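 HepG2 cells were transiently transfected with multiple GAL4-UAS reporter units, then dosed with compound for 24 h. Total RNA was reverse-transcribed, reporter cDNA PCR-amplified and fluorescently labelled, and fragments resolved by capillary electrophoresis; induction was compared with DMSO.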

[2] = biological target: X-box-binding protein 1 (Homo sapiens) (UniProt P17861); test: ATG_Xbp1_CIS: Attagene CIS-FACTORIAL HepG2 Assay for human X-box Binding Protein 1 (XBP1) (AID 2282972; active means hit-call score of the fitted dose curve at least 0.9, where 1 is the maximum; inactive means score below 0.9); settings: HepG2 XBP1 cis-element reporter, Attagene multiplex; actives raise or lower the signal
Outline: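 Changes in reporter transcript abundance, read by RT-PCR and capillary electrophoresis, reflect endogenous transcription factor activity. Transfected HepG2 cells received compound for 24 hours; DMSO defined baseline for bidirectional analysis.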

[3] = ATG_GAL4_TRANS: Attagene TRANS-FACTORIAL HepG2 Assay for GAL4 (Internal Marker) (AID 2282976); settings: HepG2 Attagene TRANS GAL4 internal marker reporter
Outline: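 Fluorescence from capillary electrophoresis of labelled RT-PCR products quantifies reporter mRNA induction after 24 h dosing of HepG2 cells carrying transfected GAL4-UAS reporter transcription units. Vehicle DMSO serves as baseline.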

[4] = biological target: Estrogen-related receptor gamma (Homo sapiens) (UniProt P62508); test: ATG_ERRg_TRANS: Attagene TRANS-FACTORIAL HepG2 Assay for human Estrogen-Related Receptor gamma (ERRg) (AID 2282977); settings: HepG2 Attagene TRANS reporter, ERRg transactivation;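 further: hits increase reporter signal over DMSO so potencies reflect activators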
Outline: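 Exogenous NR-Gal4 chimera activity was assessed in HepG2 cells bearing transfected GAL4-UAS reporters. After 24 h dosing, total RNA underwent RT-PCR, fluorescent primer extension and HpaI digestion before capillary electrophoresis, with gain of signal scored against DMSO.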

[5] = biological target: Oxysterols receptor LXR-alpha (Homo sapiens) (UniProt Q13133); test: ATG_LXRa_TRANS: Attagene TRANS-FACTORIAL HepG2 Assay for human Liver X Receptor alpha (LXRa) (AID 2282980); settings: HepG2 Attagene TRANS reporter, LXRa transactivation
Outline: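 Transient HepG2 transfectants, 24 h dosing, RT-PCR/CE mRNA reporter quantitation; gain-of-signal vs DMSO.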

[6] = biological target: Oxysterols receptor LXR-beta (Homo sapiens) (UniProt P55055); test: ATG_LXRb_TRANS: Attagene TRANS-FACTORIAL HepG2 Assay for human Liver X Receptor beta (LXRb) (AID 2282981); settings: HepG2 Attagene TRANS GAL4-LXRb reporter, mRNA
Outline: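 After 24 h of chemical treatment, transfected HepG2 cells yield total RNA; reporter cDNA is PCR-amplified, FAM-labelled, HpaI-cut and run on capillary electrophoresis. Signal reflects chimeric LXRb-Gal4 activity on GAL4-UAS reporters.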

[7] = biological target: Glucocorticoid receptor (Homo sapiens) (UniProt P04150); test: ATG_GR_TRANS: Attagene TRANS-FACTORIAL HepG2 Assay for human Glucocorticoid Receptor (GR) (AID 2282978); settings: HepG2 Attagene TRANS GR reporter, mRNA transcription;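 further: activators score as hits since higher reporter transcript over DMSO is fitted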
Outline: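 Transiently transfected HepG2 cells express chimeric NR-GAL4 proteins acting on GAL4-UAS reporter units. Compounds are applied for 24 h. mRNA induction over DMSO is measured by capillary electrophoresis.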

[8] = biological target: Androgen receptor (Homo sapiens) (UniProt P10275); test: ATG_AR_TRANS: Attagene TRANS-FACTORIAL HepG2 Assay for human Androgen Receptor (AR) (AID 2282973); settings: HepG2 Attagene TRANS-FACTORIAL AR reporter transcription
Outline: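 Transfected HepG2, 24 h treatment, chimeric NR-Gal4 driving GAL4-UAS reporters. mRNA induction by RT-PCR/capillary electrophoresis fluorescence; DMSO as negative control and baseline.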

[9] = ATG_M_19_TRANS: Attagene TRANS-FACTORIAL HepG2 Assay for M19 Transcription Factor (Internal Marker) (AID 2282974); settings: HepG2 Attagene TRANS-FACTORIAL M19 internal marker reporter
Outline: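 Multiplexed TRANS format: HepG2 liver cells bearing transient GAL4-UAS reporter units, chemical treatment 24 h, reporter transcripts quantified by RT-PCR plus capillary electrophoresis. DMSO defines baseline.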

[10] = biological target: Bile acid receptor (Homo sapiens) (UniProt Q96RI1); test: ATG_FXR_TRANS: Attagene TRANS-FACTORIAL HepG2 Assay for Farnesoid X Receptor (FXR) (AID 2282979); settings: HepG2 Attagene TRANS FXR-GAL4 reporter transcription;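 further: hits raise reporter mRNA above DMSO so AC50 marks FXR activation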
Outline: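 Chimeric FXR-GAL4 activity in transiently transfected human HepG2 liver cells is scored as induction of reporter mRNA after 24 h of dosing. Detection uses RT-PCR with fluorescent labelling and capillary electrophoresis, with DMSO serving as baseline.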

Measured: AC50

Sequence of Bile acid receptor (Homo sapiens) (Q96RI1 whole entry, looked up, the tested form may be a part): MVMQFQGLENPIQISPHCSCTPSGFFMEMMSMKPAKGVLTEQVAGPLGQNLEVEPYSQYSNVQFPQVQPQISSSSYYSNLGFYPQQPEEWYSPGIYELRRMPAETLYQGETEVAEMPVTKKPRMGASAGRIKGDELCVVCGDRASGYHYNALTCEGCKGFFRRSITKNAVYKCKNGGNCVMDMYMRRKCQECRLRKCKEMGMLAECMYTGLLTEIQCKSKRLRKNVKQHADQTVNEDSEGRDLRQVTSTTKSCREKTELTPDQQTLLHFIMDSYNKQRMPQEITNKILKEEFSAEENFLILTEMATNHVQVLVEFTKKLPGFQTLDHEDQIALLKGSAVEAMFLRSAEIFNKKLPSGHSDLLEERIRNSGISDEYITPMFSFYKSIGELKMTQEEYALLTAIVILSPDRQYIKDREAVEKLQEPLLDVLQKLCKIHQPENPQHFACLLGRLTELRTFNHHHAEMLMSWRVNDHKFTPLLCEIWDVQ
Sequence of Oxysterols receptor LXR-alpha (Homo sapiens) (Q13133 whole entry, looked up): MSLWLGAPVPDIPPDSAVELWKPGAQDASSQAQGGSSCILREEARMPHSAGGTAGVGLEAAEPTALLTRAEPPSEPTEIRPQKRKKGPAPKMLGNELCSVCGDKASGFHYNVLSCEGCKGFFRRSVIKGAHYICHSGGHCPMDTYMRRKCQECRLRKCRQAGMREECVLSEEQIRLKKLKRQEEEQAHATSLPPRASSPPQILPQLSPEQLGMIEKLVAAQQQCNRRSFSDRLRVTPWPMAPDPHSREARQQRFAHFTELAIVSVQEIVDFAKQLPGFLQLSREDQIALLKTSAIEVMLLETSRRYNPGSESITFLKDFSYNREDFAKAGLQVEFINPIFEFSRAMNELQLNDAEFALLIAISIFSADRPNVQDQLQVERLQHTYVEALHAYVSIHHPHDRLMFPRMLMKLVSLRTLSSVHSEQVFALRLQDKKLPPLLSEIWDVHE
Sequence of Estrogen-related receptor gamma (Homo sapiens) (P62508 whole entry, looked up, the tested form may be a part): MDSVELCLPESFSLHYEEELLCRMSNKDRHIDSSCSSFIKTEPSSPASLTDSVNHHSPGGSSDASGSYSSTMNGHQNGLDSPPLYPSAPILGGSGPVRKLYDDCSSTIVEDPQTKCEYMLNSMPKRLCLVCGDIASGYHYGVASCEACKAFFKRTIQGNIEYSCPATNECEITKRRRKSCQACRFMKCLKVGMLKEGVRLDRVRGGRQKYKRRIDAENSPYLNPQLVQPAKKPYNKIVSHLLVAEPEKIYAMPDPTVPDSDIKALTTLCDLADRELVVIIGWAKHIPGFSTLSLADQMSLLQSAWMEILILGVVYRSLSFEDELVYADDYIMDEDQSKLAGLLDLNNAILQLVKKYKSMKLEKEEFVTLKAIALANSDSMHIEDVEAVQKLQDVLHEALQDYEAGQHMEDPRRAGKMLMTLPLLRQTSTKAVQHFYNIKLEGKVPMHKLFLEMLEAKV
Sequence of Steroid hormone receptor ERR1 (Homo sapiens) (P11474 whole entry, looked up, the tested form may be a part): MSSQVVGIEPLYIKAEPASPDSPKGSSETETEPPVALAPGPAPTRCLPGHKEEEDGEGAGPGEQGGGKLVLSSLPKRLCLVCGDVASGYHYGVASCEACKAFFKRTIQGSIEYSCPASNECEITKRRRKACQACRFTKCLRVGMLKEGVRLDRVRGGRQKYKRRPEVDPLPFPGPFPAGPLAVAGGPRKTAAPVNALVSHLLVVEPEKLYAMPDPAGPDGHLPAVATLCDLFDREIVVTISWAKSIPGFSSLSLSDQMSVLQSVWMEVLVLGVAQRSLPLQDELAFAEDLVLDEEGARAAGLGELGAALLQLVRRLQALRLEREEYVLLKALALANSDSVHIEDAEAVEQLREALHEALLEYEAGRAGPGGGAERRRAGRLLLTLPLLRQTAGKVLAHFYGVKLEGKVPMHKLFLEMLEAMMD
Sequence of X-box-binding protein 1 (Homo sapiens) (P17861 whole entry, looked up): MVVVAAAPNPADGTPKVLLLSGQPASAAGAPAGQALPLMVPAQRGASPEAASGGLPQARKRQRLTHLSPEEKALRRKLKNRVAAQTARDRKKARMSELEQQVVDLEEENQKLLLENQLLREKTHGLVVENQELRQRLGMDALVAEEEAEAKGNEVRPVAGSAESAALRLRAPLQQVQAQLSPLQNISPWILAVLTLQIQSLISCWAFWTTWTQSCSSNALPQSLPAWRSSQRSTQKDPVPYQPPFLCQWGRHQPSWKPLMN
Sequence of Glucocorticoid receptor (Homo sapiens) (P04150 whole entry, looked up, the tested form may be a part): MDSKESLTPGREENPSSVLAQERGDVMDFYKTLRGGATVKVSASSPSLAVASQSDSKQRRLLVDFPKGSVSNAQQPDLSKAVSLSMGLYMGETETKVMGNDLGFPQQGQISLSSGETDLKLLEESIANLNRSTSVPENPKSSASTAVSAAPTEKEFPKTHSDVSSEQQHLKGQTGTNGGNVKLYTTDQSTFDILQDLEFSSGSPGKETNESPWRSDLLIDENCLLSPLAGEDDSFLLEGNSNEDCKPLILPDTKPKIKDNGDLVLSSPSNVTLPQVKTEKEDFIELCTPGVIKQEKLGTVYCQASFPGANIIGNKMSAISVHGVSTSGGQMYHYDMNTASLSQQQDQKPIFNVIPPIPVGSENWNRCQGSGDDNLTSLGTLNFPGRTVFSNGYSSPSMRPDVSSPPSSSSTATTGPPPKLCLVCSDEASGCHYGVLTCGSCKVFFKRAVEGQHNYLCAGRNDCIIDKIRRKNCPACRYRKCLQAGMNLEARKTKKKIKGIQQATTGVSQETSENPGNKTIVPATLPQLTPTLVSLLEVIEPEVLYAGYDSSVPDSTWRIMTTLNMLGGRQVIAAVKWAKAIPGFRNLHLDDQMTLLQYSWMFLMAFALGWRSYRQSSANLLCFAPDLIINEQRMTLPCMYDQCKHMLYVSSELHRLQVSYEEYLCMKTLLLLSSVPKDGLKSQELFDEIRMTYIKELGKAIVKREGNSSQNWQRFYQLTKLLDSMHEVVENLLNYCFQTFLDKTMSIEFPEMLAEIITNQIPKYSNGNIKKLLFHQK
Sequence of Oxysterols receptor LXR-beta (Homo sapiens) (P55055 whole entry, looked up, the tested form may be a part): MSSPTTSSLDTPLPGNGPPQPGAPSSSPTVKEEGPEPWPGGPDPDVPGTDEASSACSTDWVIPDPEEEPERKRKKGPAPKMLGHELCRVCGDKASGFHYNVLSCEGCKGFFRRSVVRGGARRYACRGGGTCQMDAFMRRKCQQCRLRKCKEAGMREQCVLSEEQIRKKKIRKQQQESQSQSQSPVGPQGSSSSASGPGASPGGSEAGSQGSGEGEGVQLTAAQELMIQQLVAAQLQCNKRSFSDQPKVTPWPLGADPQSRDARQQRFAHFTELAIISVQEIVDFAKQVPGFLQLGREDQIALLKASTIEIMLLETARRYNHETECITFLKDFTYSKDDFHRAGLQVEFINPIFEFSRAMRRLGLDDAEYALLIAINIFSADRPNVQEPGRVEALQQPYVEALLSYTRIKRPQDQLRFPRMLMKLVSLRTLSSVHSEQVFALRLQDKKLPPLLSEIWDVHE
Sequence of Androgen receptor (Homo sapiens) (P10275 whole entry, looked up, the tested form may be a part): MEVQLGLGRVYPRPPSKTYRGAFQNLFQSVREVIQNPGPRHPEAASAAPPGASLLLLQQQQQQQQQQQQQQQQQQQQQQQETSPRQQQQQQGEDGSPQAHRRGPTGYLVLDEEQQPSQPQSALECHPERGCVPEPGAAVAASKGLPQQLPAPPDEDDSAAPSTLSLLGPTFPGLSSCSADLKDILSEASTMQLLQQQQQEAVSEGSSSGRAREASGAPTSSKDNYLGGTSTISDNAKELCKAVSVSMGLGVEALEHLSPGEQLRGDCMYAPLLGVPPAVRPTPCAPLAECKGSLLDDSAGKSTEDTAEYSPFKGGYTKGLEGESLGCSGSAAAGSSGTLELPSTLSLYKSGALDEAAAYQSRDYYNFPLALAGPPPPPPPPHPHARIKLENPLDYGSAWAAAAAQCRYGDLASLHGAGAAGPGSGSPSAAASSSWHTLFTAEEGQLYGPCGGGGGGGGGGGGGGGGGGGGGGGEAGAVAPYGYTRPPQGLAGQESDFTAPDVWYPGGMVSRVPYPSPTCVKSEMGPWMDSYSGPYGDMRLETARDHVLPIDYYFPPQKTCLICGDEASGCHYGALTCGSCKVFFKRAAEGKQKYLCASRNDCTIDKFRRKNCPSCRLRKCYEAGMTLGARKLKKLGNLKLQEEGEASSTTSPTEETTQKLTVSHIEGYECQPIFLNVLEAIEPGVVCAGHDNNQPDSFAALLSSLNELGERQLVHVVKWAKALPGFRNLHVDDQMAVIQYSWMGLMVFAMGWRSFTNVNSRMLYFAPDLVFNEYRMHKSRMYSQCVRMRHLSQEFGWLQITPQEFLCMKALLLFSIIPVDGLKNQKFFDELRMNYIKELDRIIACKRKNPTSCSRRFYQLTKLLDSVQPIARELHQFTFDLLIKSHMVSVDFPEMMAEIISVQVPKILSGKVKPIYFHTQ

O=C(CCl)NCO
inactive: [1] | [2] | [3] | [4] | [5] | [6]

Cc1ccccc1OP(=O)(Oc1ccccc1)Oc1ccccc1
inactive: [1] | [2] | [3] | [7] | [5]

Cc1ccc(OP(=O)(Oc2ccc(C)cc2C)Oc2ccc(C)cc2C)c(C)c1
not listed: [5] | [6]
inactive: all other assays above

OC(Cc1ccccc1Cl)(Cn1cncn1)C1(Cl)CC1 (stereo not drawn)
not listed: [3] | [8] | [10]
inactive: all other assays above

Cc1ccccc1OP(=O)(Oc1ccccc1C)Oc1ccccc1C
active: [2] 56.1 µM
not listed: [3] | [4]
inactive: all other assays above

CCOc1ccc(N)cc1
inactive: [1] | [2] | [9] | [4]

CC(O)(CS(=O)(=O)c1ccc(F)cc1)C(=O)Nc1ccc(C#N)c(C(F)(F)F)c1 (stereo not drawn)
inactive: [1] | [2] | [3] | [7] | [5] | [6]

C=C(C)C(=O)OCCCCOC(=O)C(=C)C
inactive: [1] | [2] | [9] | [3] | [6]

N#Cc1ccc(Cl)cc1
inactive: [1] | [2] | [9] | [4] | [6]

O=[N+]([O-])c1cc([As](=O)(O)O)ccc1O
inactive: [1] | [2] | [3] | [7] | [5] | [6]

COc1ccccc1N
inactive: [1] | [2] | [9] | [3] | [4] | [5]

CC(c1ccc(O)cc1)c1ccc(O)cc1
active: [2] 130 µM
inactive: [1] | [9] | [4] | [7]

COCC(=O)N(c1c(C)cccc1C)[C@H](C)C(=O)OC
inactive: [1] | [2] | [9] | [4] | [5] | [6]

C=CCOC(F)(C(F)(F)F)C(F)(F)F
not listed: [6] | [9] | [10]
inactive: all other assays above

CCCCOP(=O)(CCCC)OCCCC
not listed: [5] | [6]
inactive: all other assays above

Cl[C@H]1OCCO[C@@H]1Cl
inactive: [1] | [2] | [9] | [4] | [5] | [6]

O=[N+]([O-])c1cccc2ccccc12
inactive: [1] | [2] | [9] | [3] | [4]

N#Cc1ccccc1N
not listed: [5] | [7]
inactive: all other assays above

Cc1ccc(CCl)cc1
not listed: [4] | [5] | [9]
inactive: all other assays above

O=C(Nc1ccc(Br)cc1)c1cc(Br)cc(Br)c1O
active: [2] 4.92 µM
not listed: [7] | [8] | [10]
inactive: all other assays above

CC(C)[C@H](C(=O)OC(C#N)c1cccc(Oc2ccccc2)c1)c1ccc(OC(F)F)cc1 (stereo partly drawn)
inactive: [1] | [2] | [3] | [4] | [7]

FC(F)OCC(F)(F)C(F)(F)F
inactive: [1] | [2] | [3]

CC(=O)CN(CC(C)=O)N=O
inactive: [1] | [2] | [3] | [7]

CCC[N+](CCC)(CCC)CCC
inactive: [1] | [2] | [9] | [3]

CC(c1ccccc1)(c1ccc(O)cc1)c1ccc(O)cc1
inactive: [1] | [9] | [4] | [7]
active: [2] 15 µM | [10] 12.5 µM

O=[N+]([O-])c1ccccc1O
inactive: [1] | [2] | [3] | [7] | [5]

O=c1[nH]c(=O)n(Cl)c(=O)n1Cl
not listed: [8] | [9] | [10]
inactive: all other assays above

CCCCOC(=O)COC(=O)c1ccccc1C(=O)OCCCC
inactive: [1] | [2] | [3] | [7]

O=c1[nH]c2ccccc2n1C1CCN(CCCC(c2ccc(F)cc2)c2ccc(F)cc2)CC1
inactive: [1] | [2] | [9] | [3] | [4] | [7]

Brc1c(Br)c(Br)c(Oc2c(Br)c(Br)c(Br)c(Br)c2Br)c(Br)c1Br
inactive: [1] | [2] | [3] | [7] | [5] | [6]

C=CC(=O)[O][Sn]([CH2]CCC)([CH2]CCC)[CH2]CCC
active: [2] 0.412 µM
not listed: [3] | [4] | [10]
inactive: all other assays above

COCCl
inactive: [1] | [2] | [8] | [3] | [7] | [5]

O=C1c2ccccc2C(=O)C1C(=O)C(c1ccccc1)c1ccc(Cl)cc1 (stereo not drawn)
active: [2] 5.66 µM | [9] 163 µM
inactive: [1] | [8] | [4] | [7]

Clc1cc(C(Cl)(Cl)Cl)cnc1Cl
inactive: [1] | [2] | [9] | [4] | [10] | [6]

CNC(=O)N(C)c1nc2ccccc2s1
not listed: [4] | [9]
inactive: all other assays above

— PubChem BioAssay (EPA / NIEHS)
